This excerpt belongs to a sample that is enriched for hits.
Cycloheximide cs = counter-screen hit for Shiga toxin inhibitors, cycloheximide | cell reporter, cycloheximide protein synthesis inhibition counterscreen | max response, % | actives 12% (n = 300,000) | AID 2314; in the data active means max response mostly above about 13%, no sharp cut-off; inactive means mostly below about 14%; further: read at 38.3 µM for the half of the compounds with a filed dose
Tb PYK inh = inhibitors of Trypanosoma brucei pyruvate kinase | Q57TT1 | TbPYK enzyme, Kinase-Glo Plus ATP luminescence, 45 min | Potency, µM (titrated, usually from 76.8 µM), usual class: inhibitors | actives 0.12% (n = 410,000); further: nearly all actives have a fitted effect of over 50% in size
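Activity of T. brucei pyruvate kinase was followed by Kinase-Glo Plus luminescence after the enzyme reacted 45 min at room temperature with 130 uM ADP (final) and substrate. Test compounds were added before ADP at multiple concentrations.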
Shiga inhibitor = Shiga toxin inhibition. AID 2315. actives 9.2% (n = 290,000). Vero cells, Shiga toxin protein synthesis inhibition reporter. inhibition, % at 38.7 µM; in the data active means inhibition mostly above about 28%, no sharp cut-off; inactive means mostly below about 43%
Giardia FBPA inh = Giardia lamblia aldolase inhibition; A8B2U2; purified Giardia FBPA; Potency, µM (series often up to 59.6 µM), hits mostly inhibitors; actives 0.71% (n = 290,000); further: nearly all actives have a fitted effect of over 55% in size
Target sequence (A8B2U2 whole entry, looked up): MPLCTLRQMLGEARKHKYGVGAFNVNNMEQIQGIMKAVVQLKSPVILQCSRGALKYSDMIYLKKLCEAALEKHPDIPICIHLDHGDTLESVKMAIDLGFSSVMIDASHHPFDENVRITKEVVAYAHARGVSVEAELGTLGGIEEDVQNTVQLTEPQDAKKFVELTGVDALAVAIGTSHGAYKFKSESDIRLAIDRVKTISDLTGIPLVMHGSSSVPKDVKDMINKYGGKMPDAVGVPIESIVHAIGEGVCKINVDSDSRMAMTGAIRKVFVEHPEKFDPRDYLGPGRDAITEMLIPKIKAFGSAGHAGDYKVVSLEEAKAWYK
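Giardia FBPA (40 nM reagent) was preincubated 10 min at RT with compound (up to 57.5 uM final), then substrate plus GAPDH/TPI/NAD/arsenate coupling system with diaphorase/resazurin was added; resorufin fluorescence (525/598 nm) was read after 20 min.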
Sm TGR block = blocks Schistosoma mansoni thioredoxin glutathione reductase. purified TGR, DTNB reduction, TNB absorbance 405 nm. AID 485364. Potency, µM (doses to about 114 µM), actives largely listed as inhibitors. Q962Y6. actives 3% (n = 360,000); further: nearly all actives have a fitted effect of over 60% in size
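First, TGR (20 nM dispensed) and NADPH were mixed with compound. Second, a 15 min room-temperature incubation followed. Third, further NADPH and then DTNB were added to start the reaction. Finally, TNB absorbance was monitored kinetically.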
LmPK inh = blocks Leishmania mexicana pyruvate kinase activity. Q27686. purified LmPK, Kinase-Glo ATP luminescence, 1 h. Potency, µM (series often up to 57.5 µM), hits mostly inhibitors. actives 0.37% (n = 290,000)
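ATP generated from ADP (0.1 mM) and PEP (0.5 mM) by 0.1 nM LmPK over 1 h at room temperature (pH 7.2 imidazole buffer) was detected by coupled luciferase luminescence. Values were normalized to uninhibited and no-enzyme wells.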
Numbers stand for hits; – = inactive; ? = inconclusive; · = no result given; [ ] = another dose, or the depositor's remark. Unless noted, the call rests on the fitted dose curve; in most records, active means well fitted curve in the direction sought with a large enough effect; inconclusive means small, poorly fitted or top-dose-only effect, or another doubt; inactive means no such curve, though single readings can be large; an effect the other way counts as inactive or inconclusive.

SMILES | Cycloheximide cs | Tb PYK inh | Shiga inhibitor | Giardia FBPA inh | Sm TGR block | LmPK inh
O=C(CCCOc1ccccc1)N1CCN(S(=O)(=O)c2ccccc2)CC1 | · | – | · | · | – | ·
CCOC(=O)C1(CCOc2ccccc2)CCN(Cc2ccc(OC)c(O)c2)CC1 | – | – | – | – | – | –
O=C(NCCC1CC1(Cl)Cl)c1ccc([N+](=O)[O-])cc1 (stereo not drawn) | 24.6 | – | – | – | – | –
CCOc1cc(/C=N/NC(=O)c2nn(C)cc2Br)ccc1OCc1ccccc1Cl | – | – | – | – | – | –
Cc1c(/C(O)=C2\C(=O)C(=O)N(CCN(C)C)C2c2cccnc2)cnn1-c1ccccc1 (stereo not drawn) | 15 | – | – | – | ? | –
COc1ccc(/C(N)=N/OC(=O)CCCc2ccccc2)cc1OC | 27 | – | – | – | – | –
O=[N+]([O-])c1cc(-c2ccc(C(=S)N3CCOCC3)o2)ccc1Cl | 31 | ? | 55 | ? | ? | –
COc1ccc(-c2noc(CSc3nnc(C)n3-c3ccc(C)cc3)n2)cc1 | · | – | · | · | – | ·
COc1ccc(N(CCC(=O)O)S(=O)(=O)c2ccc(C)cc2C)cc1 | – | – | – | – | – | –
c1ccc(OCCOc2ncnc3sccc23)cc1 | 38 | – | 69 | – | – | –
Cc1nc2c(-c3ccc(F)cc3)cnn2c(N)c1-c1ccccc1 | 59 | – | 140 | – | – | –
CCOc1ccc(C(=O)CC(C(=O)O)N2CCN(Cc3ccccc3)CC2)cc1 (stereo not drawn) | · | – | · | · | 7.9µM | ·
COc1cc(NC(=O)c2ccccc2)c(OC)cc1NC(=O)CN1C(=O)N(C)C2(CCCCC2)C1=O | · | – | · | · | – | ·
CCc1ccccc1NC(=O)CN(C)Cc1nc(N)nc(Nc2ccccc2C)n1 | – | – | – | – | – | –
O=C(c1ccc(Cl)cc1)N1CCN(S(=O)(=O)/C=C/c2ccccc2)CC1 | · | – | · | · | – | ·
CNC1CC(N)[C@H](O)[C@@H](O[C@@H]2OC(CO)C3OC4(OC(C(N)CO)C(O)C(O)C4O)O[C@@H]3[C@H]2O)C1O (stereo partly drawn) | · | – | · | – | · | ·
COCCCNC1=C(Cl)C(=O)c2ccccc2C1=O | 33.1 | – | 48.9 | – | – | –
CCC(C)c1ccc2oc(-c3ccc(NC(=O)Cn4cnc5c(=O)n(C)c(=O)n(C)c54)cc3)nc2c1 (stereo not drawn) | 57.6 | – | 154.4 | – | – | –
COc1ccc(CNC(=O)CCS(=O)(=O)c2cc(Br)cc3c2N(C(=O)C2CC2)CC3)cc1 | · | – | · | · | ? | ·
O=C1CCC(=O)N1CC(O)COc1ccccc1 (stereo not drawn) | – | – | – | – | – | –
CCOc1ccccc1NC(=O)c1nnn(CC(=O)Nc2ccc3c(c2)OCO3)c1N | – | – | – | · | – | –
CS(=O)(=O)c1ccc(C(=O)OCC(=O)NC23CC4CC(CC(C4)C2)C3)cc1[N+](=O)[O-] | – | – | – | – | 2.82µM | –
CC(=O)C(Cc1ccccc1)NC(=O)COC(=O)CCN1C(=O)C2CC=CCC2C1=O (stereo not drawn) | · | – | · | · | – | ·
CCOc1cc(C(=O)N2CC(=O)Nc3ccc(F)cc3C2c2ccccc2)cc(OCC)c1OCC (stereo not drawn) | · | – | · | · | – | ·
COc1ccc(/C=N\Nc2ccc([N+](=O)[O-])cc2[N+](=O)[O-])c(C(=O)O)c1OC | – | – | – | – | 8.91µM | –
SMILES | Cycloheximide cs | Tb PYK inh | Shiga inhibitor | Giardia FBPA inh | Sm TGR block | LmPK inh
CN(C)c1ccc(/C=C(/NC(=O)c2ccccc2)C(=O)N/N=C/c2ccc([N+](=O)[O-])c(O)c2)cc1 | 52.3 | – | 47.0 | – | – | –
CCOC(=O)c1cc(C(C)(C)C)oc1CNC(=O)c1c(C)oc2c1CCCC2 | – | – | 73 | – | – | –
COc1ccc(C(=O)Nc2ccc(N3CCOCC3)cc2)cc1OC | – | – | – | – | – | 15.8µM
Cc1ccc(NC(=O)Cn2nnc(-c3nc(-c4ccc(Cl)cc4)no3)c2N)cc1C | · | – | · | · | – | ·
C/C(=N\NC(=O)c1cccc(S(=O)(=O)N2CCCC2)c1)c1ccco1 | – | – | – | – | – | –
O=C(NC1CCCCC1)c1cc2nc(-c3ccco3)cc(C(F)(F)F)n2n1 | – | – | – | – | – | –
CCc1cccc(NC(=O)Cn2c(=O)n(CC(=O)NCCc3ccccc3)c(=O)c3ccccc32)c1 | · | – | · | · | – | ·
COc1ccc(C(=O)/C=C/Nc2ccc(NC(C)=O)cc2)cc1OC | – | – | – | – | – | –
Cn1c(CNc2nc3ccccc3n2C)nc2ccccc21 | 68 | – | 77 | – | – | –
Cc1ccc(NC(=O)CSc2nc(C)c(C)c(C)n2)c([N+](=O)[O-])c1 | – | – | – | – | – | –
CCC(=O)N1c2ccc(S(=O)(=O)N3CCCCCC3)cc2CC1C (stereo not drawn) | · | – | · | · | – | ·
CCn1ccc(C(=O)Nc2ccc(N(C)C(C)=O)cc2)n1 | 22.9 | – | 45.5 | – | – | –
CCN(CC)Cc1c(NC(=O)c2ccccc2)sc(C)c1C | – | – | – | – | 8.91µM | –
CCOc1cc(C#N)c(NC(=O)Cn2nnc(-c3ccc(C)cc3)n2)cc1OCC | · | – | · | · | – | ·
Cc1ccc2c(c1)c1ccc3c(c1n2C)C(=O)C=CC3=O | – | ? | – | ? | 2.5µM | ?
COc1ccc(N=Nc2ccc3ccccc3c2)c(O)c1 | 50 | – | · | – | – | –
Cc1cc(C(=O)CSc2cccc[n+]2[O-])c(C)n1-c1ccc(Br)cc1 | 34.5 | · | 90.9 | – | – | –
Fc1ccc(/C=N/NC(=S)Nc2ccc(Cl)cc2Cl)cc1 | – | – | – | – | – | –
Cc1ccccc1C(=O)Nc1c(C)nc(Nc2ccccc2)nc1Nc1ccccc1 | · | – | · | · | – | ·
O=C(NC(=S)Nc1ccc(N2CCOCC2)cc1)c1cncc(Br)c1 | – | – | – | ? | 13µM | –
Cc1ccc2nc(/C(C#N)=C/c3ccc(O)c(O)c3)[nH]c2c1 | 60 | – | 92 | ? | – | –
O=C1c2ccccc2C(Nc2ccc3c(c2)OCO3)N1Cc1ccc2c(c1)OCO2 (stereo not drawn) | 38 | ? | – | ? | – | –
COc1ccc(C(C)NC(=O)Nc2ccc(C(C)=O)cc2)cc1OC (stereo not drawn) | 23 | – | – | · | – | –
O=S(=O)(NCc1nc2cccnc2n1Cc1ccc(F)cc1)c1ccc(Cl)s1 | · | – | · | · | – | ·
Cc1c2c(nc3c(C(=O)NC4CC4)cnn13)CCCC2 | 35 | – | 113 | – | – | –
SMILES | Cycloheximide cs | Tb PYK inh | Shiga inhibitor | Giardia FBPA inh | Sm TGR block | LmPK inh
Cc1cccc(/C=N/N2CCN(c3ccccc3)CC2)c1 | 42 | – | 73 | – | – | –
O=C1CC(Sc2nnnn2C2CCCCC2)C(=O)N1c1ccccc1 (stereo not drawn) | – | – | – | – | 3.2µM | –
COc1ccc(-c2nc3c(c4c2C[C@H](c2ccccc2)OC4)CN(C(=O)NCc2ccco2)CC3)c(C)c1 | · | · | · | –[12.9 µM] | · | –[11.5 µM]
O=C(NNC(=S)Nc1ccc(Br)cc1Cl)c1ccncc1 | – | – | – | – | – | –
c1ccc2oc(C3=NNC(=NC4CC4)SC3)cc2c1 | 41 | – | – | – | ? | ?
CN(C)c1ccc(NC(=O)c2ccc(Cn3cc([N+](=O)[O-])cn3)cc2)cc1 | 50.3 | – | 108.1 | – | – | –
Cc1ccn2c(NC(=O)c3ccccc3)c(-c3ccccc3)nc2c1 | – | – | – | – | – | –
COc1ccc(Cl)cc1NC(=O)Nc1cc(C)on1 | 36 | – | 61 | · | – | –
Cc1ccc(NC(=O)C2CCCN(c3ncccn3)C2)c(C)c1 (stereo not drawn) | 33.2 | – | 49.0 | – | – | –

Bioassay records as filed in PubChem.
